For 18 molecules, Percent Effect results are on record in ChEMBL document CHEMBL3988442, “University of Dundee, Small-Polar-MMV Screening Library” (2021).

The target of the test is AMP-activated protein kinase, AMPK (Homo sapiens) (UniProt P54646+O43741+P54619+Q9UGJ0+Q9Y478+Q13131+Q9UGI9). As to the kind of experiment: AMP-dependent Kinase enzyme assay. An in vitro enzyme assay that detects ADP turnover that is directly proportional to AMPK activity. This uses naive AMPK that is activated during the assay with MK-8722. It is filed as functional. Also noted: scale not given: direction of the effect not stated beside the values. Particulars: 30 µM.
Regarding `NC1CCc2nc(-c3ccncc3)nc(Nc3cccc(F)c3)c2C1` (stereo not drawn), the Percent Effect was -70.9%.

Take `Cc1cnn(CC2CCN(CC(O)Cn3cccn3)CC2)c1` (stereo not drawn): the Percent Effect was determined as 11.8%.

On to `CN(C)C[C@@H]1CN(C(=O)c2cc(-c3ccccc3)n[nH]2)C[C@@H]1CO`, for which the Percent Effect is -6.79%.

As for `O=C(NCc1nnc2n1CCC2)c1cccc(Br)c1`, the Percent Effect was found to be 3.99%.

`CN1CCCC1CCNC(=O)c1ccccc1-n1cc(CN)cn1` (stereo not drawn): the Percent Effect amounted to 11.2%.

Turning to `O=C(NCc1nncn1C1CC1)c1cccnc1Oc1ccccc1`, the Percent Effect turned out to be 1.39%.

Consider `CC(C)(C)CN(CCO)C(=O)Nc1cccc(N2CCNC2=O)c1`, for which the Percent Effect was found to be 2.19%.

For the molecule `CO[C@@H]1CC[C@@H](NC(=O)CCc2ccc(Cl)cc2)[C@H]1O`, the Percent Effect came out at 8.1%.

As for `Cc1ccc(CCCC(=O)N2CCC(=O)Nc3cccnc32)s1`, the Percent Effect was -8.96%.

Consider `CC(NCc1nnc2n1CCCC2)c1nc(Cc2ccccc2)no1` (stereo not drawn), for which the Percent Effect was -1.56%.

Turning to `CCNC(=O)c1ccnc(N2CCCC(COc3ccccc3C)C2)c1` (stereo not drawn), the Percent Effect was -0.143%.

Consider `Cc1cn[nH]c1C1COCCN1Cc1c[nH]cn1` (stereo not drawn), for which the Percent Effect came to 8.68%.

Regarding `CC(C)(C)C(NC(=O)CCCS(C)(=O)=O)c1ccc(F)cc1F` (stereo not drawn), the Percent Effect is 7.18%.

As to `CCN(CC)C(=O)CN1CCCC1C(=O)N(C)C` (stereo not drawn), the Percent Effect is -2.41%.

For the molecule `Cc1c(NC(=O)N(C)CCn2cnnc2)cccc1OC1CCCC1`, the Percent Effect is -2.5%.

Regarding `Cc1ncsc1CCN(C)C(=O)c1ccc(CN2CCCCC2)cc1`, the Percent Effect stood at 5.27%.

On to `Cn1ccc(C(=O)N2CCCC2c2cc(CO)[nH]n2)n1` (stereo not drawn), for which the Percent Effect was 20.7%.

With `COC(=O)N1CCCCC1C(=O)N1CCN(c2cccnc2)CC1` (stereo not drawn), the Percent Effect was -4.3%.
